Data published in PubChem BioAssay.
Where “and” joins values, the source holds several entries; their conditions need not be identical. Identical values can stand only once. Calls of active or inactive are those of the source.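 How the source made its calls, unless noted: active means inhibition at or above 50% relative to wild type and mutant plate controls; inactive means inhibition below 50%.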

Tests used:
[1] = inhibitors of TNFa-induced NFkB p65 translocation, primary screen, imaging, HUVEC, MLSMR starter and 10KST1 sets (AID 438;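 active means inhibition above 20% together with a positive visual image hit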;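 further: compound added about 3h40 before a 20 min TNFalpha stimulation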;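 on inhibition: signal is the nuclear over cytoplasmic p65 intensity ratio per well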); settings: HUVEC TNFa-induced p65 nuclear translocation; cell count: measured here: nuclei count (cytotoxicity indicator), at 2.08 µM; inhibition: at 2 µM, stronger effect = higher value, 0% TNFa-plus-vehicle, 100% no-TNFa wells
[2] = inhibitors of mutant huntingtin aggregation, primary screen, imaging, exon1htt(103Q)mCFP cells, high-content imaging (AID 483;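 active means visual image review flags a hit and inhibition of aggregation exceeds 20%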;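 further: compound exposure lasted 3 days before fixation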;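 on nuclei count: percent of the per-plate median nuclei count of sample wells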); settings: exon1htt(103Q)mCFP cell line, aggregate imaging, at 2 µM; inhibition of aggregation: stronger effect = higher value; nuclei count: measured here: cell count, toxicity
[3] = inhibitors of E-selectin induction by TNFa, primary screen, imaging, HUVEC, immunofluorescence, MLSMR starter and 10KST1 sets (AID 487;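 active means visually confirmed hit in the image check and inhibition above 20%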;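 on inhibition: signal is fraction of cell area covered by stained E-selectin grains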;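 on nuclei count: 100% = median nuclei count of all wells on the same plate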); settings: HUVEC TNFalpha-induced E-selectin immunofluorescence imaging, at 2 µM; inhibition: stronger effect = higher value; nuclei count: measured here: cell number, toxicity
[4] = DUSP6 inhibitors restoring Erk phosphorylation by chemical complementation, primary imaging in DUSP6-transfected HeLa (AID 609;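 active means compounds giving at least 50% inhibition in the cell-based MKP-3 phosphatase rescue imaging test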;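 on inhibition: phospho-Erk level distribution per well compared with pooled transfected vehicle control wells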); settings: HeLa MKP-3 transfected, phospho-Erk imaging KS statistic, at 10 µM, cells stimulated with TPA for 15 min
[5] = target: Dual specificity protein phosphatase 6 (Homo sapiens) (UniProt Q16828); test: as above; settings: HeLa MKP-3 transfected, phospho-Erk imaging KS statistic; at 10 µM; stronger effect = higher value; cells stimulated with TPA for 15 min
[6] = target: Voltage-gated potassium channel subunit beta-2 (Rattus norvegicus) (UniProt P62483); test: KvBeta enzyme negative modulators, primary screen, biochemical, NADPH fluorescence (AID 622;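 active means fluorescence slope higher than the sample average by over 3 SD, cut at about -0.22 in these data, passing the limit was not always enough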;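 further: slope of raw intensity against log time taken from 70 to 1610 s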); settings: recombinant KvBeta, 4-cyanobenzaldehyde reduction, at 10 µM, stronger effect = higher value
[7] = target: Voltage-gated potassium channel subunit beta-2 (Rattus norvegicus) (UniProt P62483); test: KvBeta positive modulators, primary screen, biochemical, NADPH fluorescence (AID 623;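 active means NADPH fluorescence slope more negative than the mean of all samples by about 3 SD, 99.7% confidence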;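 further: fluorescence intensity change per second fitted from 20 to 320 s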); settings: Recombinant KvBeta, NADPH fluorescence decrease slope, 10 min; at 10 µM; stronger effect = lower value
[8] = target: Alpha-2C adrenergic receptor (Homo sapiens) (UniProt P18825); test: modulators of alpha2C/GIRK thallium flux, primary screen, cell-based, HEK293 alpha2C/GIRK1/2 (AID 624;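 active means fluorescence slope after compound addition differing from the mean of all screened samples at 99.7% confidence, in either direction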;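 further: slope of fluorescence ratio to pre-addition baseline per second over 15 to 24 s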); settings: thallium flux BTC fluorescence, at 10 µM, actives lie on both sides
[9] = target: Muscarinic acetylcholine receptor M4 (Homo sapiens) (UniProt P08173); test: compounds altering M4/GIRK thallium flux, either direction, primary screen, M4 allosteric agonist project, cell-based, HEK293 M4/GIRK, BTC-AM (AID 625;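 active means fluorescence slope after compound addition differing from the mean of all tested samples at 99.7% confidence, mostly higher but some lower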;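 further: thallium influx through GIRK channels coupled to M4 in HEK293 cells with BTC-AM dye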); settings: at 10 µM, actives lie on both sides
[10] = inhibitors of larval lipid processing in zebrafish, primary screen, whole organism, PED6 fluorescence, gall bladder and intestine (AID 686;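 active means a full or partial loss of lipid-probe fluorescence in the fish gall bladder, intestine or both, judged by eye; inactive means no fluorescence loss, or compound toxic to the fish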;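 further: larvae 5 to 7 days old with five fish per well; signal comes from phospholipase A2 cleavage of quenched PED6 carried via bile; overnight exposure to compound and PED6 before scoring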); settings: Zebrafish larvae PED6 lipid processing, fluorescence scoring; screened at 20 µM (by protocol)
[11] = inhibitors of Chlamydomonas gravitaxis, primary screen, whole organism, Chlamydomonas reinhardtii, WT vs cilia-less mutant, absorbance, 96-well (AID 463189); settings: OD600 absorbance, 2 days, at 10 µM, stronger effect = higher value;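 further: 0% = wild type cc124 cells in DMSO and 100% = ciliumless bld1 mutant cells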
[12] = inhibitors of Sendai virus-induced IRF3 signaling, primary screen, TLR/RLR signaling modifier project, cell-based, Sendai virus stimulus, luciferase, 10K MLSCN set (AID 602276;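 active means inhibition at or above 50% at 10 µM; inactive means inhibition below 50%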;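 further: firefly luciferase from ISG56 promoter only with Renilla not read in this screen; 0% = Sendai virus plus DMSO and 100% = medium plus DMSO without virus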); settings: HEK293 RL24 IRF3 luciferase reporter, at 10 µM, stronger effect = higher value
[13] = inhibitors of poly I:C-induced TLR3 signaling, primary screen, cell-based, poly I:C stimulus, luciferase, 10K MLSCN set (AID 602277;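 active means inhibition of the reporter signal at or above 50%; inactive means inhibition below 50%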); settings: HEK293-TLR3 RL24 IRF3 luciferase reporter, at 10 µM, stronger effect = higher value
[14] = measured here: cell density z-score
[15] = measured here: nuclear c-Myc green intensity z-score
[16] = measured here: nuclear pErk red intensity z-score, stronger effect = higher value

Sequence of Voltage-gated potassium channel subunit beta-2 (Rattus norvegicus) (P62483 whole entry, looked up): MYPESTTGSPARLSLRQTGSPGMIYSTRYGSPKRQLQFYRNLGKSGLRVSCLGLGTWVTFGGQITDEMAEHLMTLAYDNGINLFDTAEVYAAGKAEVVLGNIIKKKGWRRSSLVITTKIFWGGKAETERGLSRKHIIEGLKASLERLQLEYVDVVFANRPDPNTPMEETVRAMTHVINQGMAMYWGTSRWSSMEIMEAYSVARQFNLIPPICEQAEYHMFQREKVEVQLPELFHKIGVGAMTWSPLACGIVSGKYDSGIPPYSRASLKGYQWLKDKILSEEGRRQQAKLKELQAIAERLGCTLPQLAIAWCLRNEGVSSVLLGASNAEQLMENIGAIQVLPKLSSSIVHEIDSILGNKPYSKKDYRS
Sequence of Muscarinic acetylcholine receptor M4 (Homo sapiens) (P08173 whole entry, looked up): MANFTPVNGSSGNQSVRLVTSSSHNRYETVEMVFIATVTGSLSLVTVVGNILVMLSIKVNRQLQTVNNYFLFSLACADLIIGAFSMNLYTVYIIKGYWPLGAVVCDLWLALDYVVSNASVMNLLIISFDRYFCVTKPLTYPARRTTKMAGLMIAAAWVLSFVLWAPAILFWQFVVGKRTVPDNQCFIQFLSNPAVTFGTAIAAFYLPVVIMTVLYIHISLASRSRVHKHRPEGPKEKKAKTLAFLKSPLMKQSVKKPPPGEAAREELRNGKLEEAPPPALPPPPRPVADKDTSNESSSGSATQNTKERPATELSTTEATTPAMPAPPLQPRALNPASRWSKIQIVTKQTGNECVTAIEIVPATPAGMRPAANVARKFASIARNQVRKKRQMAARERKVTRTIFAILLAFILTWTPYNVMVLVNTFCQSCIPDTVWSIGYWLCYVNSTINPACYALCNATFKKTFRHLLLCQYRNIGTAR
Sequence of Alpha-2C adrenergic receptor (Homo sapiens) (P18825 whole entry, looked up): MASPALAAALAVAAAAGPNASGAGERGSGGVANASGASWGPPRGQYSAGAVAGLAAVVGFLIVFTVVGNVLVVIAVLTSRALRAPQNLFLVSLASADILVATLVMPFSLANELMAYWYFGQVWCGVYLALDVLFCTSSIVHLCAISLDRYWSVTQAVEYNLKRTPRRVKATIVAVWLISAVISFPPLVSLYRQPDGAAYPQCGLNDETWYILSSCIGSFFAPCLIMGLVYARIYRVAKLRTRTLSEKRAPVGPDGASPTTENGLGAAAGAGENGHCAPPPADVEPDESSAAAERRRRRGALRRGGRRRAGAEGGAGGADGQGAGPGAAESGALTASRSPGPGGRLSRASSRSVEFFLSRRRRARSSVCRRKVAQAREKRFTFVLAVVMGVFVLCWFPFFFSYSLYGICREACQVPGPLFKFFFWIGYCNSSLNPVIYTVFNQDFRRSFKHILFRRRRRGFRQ
Sequence of Dual specificity protein phosphatase 6 (Homo sapiens) (Q16828 whole entry, looked up): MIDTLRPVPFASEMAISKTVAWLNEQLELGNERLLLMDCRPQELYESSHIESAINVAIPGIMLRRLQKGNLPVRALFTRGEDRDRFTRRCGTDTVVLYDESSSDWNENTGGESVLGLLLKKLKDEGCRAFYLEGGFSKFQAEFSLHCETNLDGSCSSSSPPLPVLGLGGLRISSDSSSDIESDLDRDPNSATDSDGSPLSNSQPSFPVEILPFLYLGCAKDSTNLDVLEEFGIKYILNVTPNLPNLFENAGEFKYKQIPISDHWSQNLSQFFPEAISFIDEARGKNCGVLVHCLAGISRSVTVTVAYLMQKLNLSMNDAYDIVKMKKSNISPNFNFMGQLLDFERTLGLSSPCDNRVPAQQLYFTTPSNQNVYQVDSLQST

Row | SMILES | cell count [1] | inhibition [1] | inhibition of aggregation [2] | nuclei count [2] | inhibition [3] | nuclei count [3] | z-score [4, 14] | z-score [4, 15] | z-score [4, 16] | inhibition [5] | fluorescence slope [6] | NADPH fluorescence slope [7] | slope [8] | fluorescence slope [9] | outcome [10] | inhibition [11] | inhibition [12] | inhibition [13]
1 | CCOc1ccc2nc(SCC(=O)Nc3ncccn3)[nH]c2c1 | 478 | -3.6% (inactive) | -10.2% (inactive) | 111% | -10.6% (inactive) | 138% | -1.13 | -0.409 | 1.4 | 1.98% (inactive) | -0.358 (inactive) | -4.6e-05 (inactive) | 0.00651 (inactive) | 0.00652 (inactive) | inactive | 10.6% (inactive) | -10.6% (inactive) | 99.1% (active)
2 | CCOC(=O)C1CCN(C(C)=C2C(=O)c3ccccc3C2=O)CC1 | 476 | -0.3% (inactive) | -15.9% (inactive) | 104% | -21.4% (inactive) | 95.3% | -0.165 | 0.853 | 0.114 | 7.73% (inactive) | -0.418 (inactive) | -3.2e-05 (inactive) | 0.00587 (inactive) | 0.0035 (inactive) | inactive | 25.7% (inactive) | 6.04% (inactive) | 16.6% (inactive)
3 | C=CCNc1nnc(SC2CC(=O)N(c3ccc(OC)cc3)C2=O)s1 (stereo not given) | 474 | -3.2% (inactive) | -17.3% (inactive) | 121% | -46.1% (inactive) | 151% | -0.38 | -0.537 | 0.655 | 5.95% (inactive) | -0.391 (inactive) | -3.8e-05 (inactive) | 0.00566 (inactive) | 0.00596 (inactive) | inactive | 34% (inactive) | 12.1% (inactive) | -1.97% (inactive)
4 | CCCN(CCC)C(=O)CC(c1ccc(F)cc1)c1ccco1 (stereo not given) | 558 | -1.8% (inactive) | 24.6% (inactive) | 92.6% | -37.9% (inactive) | 108% | 0.533 | -0.963 | -0.846 | 11.9% (inactive) | -0.467 (inactive) | -2.2e-05 (inactive) | 0.0041 (inactive) | 0.00507 (inactive) | inactive | 27.9% (inactive) | 19.1% (inactive) | 23% (inactive)
5 | CCOC(=O)C1/C(=N\O)CC(C)(O)C(C(=O)OCC)C1c1ccc(N(C)C)cc1 (stereo not given) | 497 | -1.5% (inactive) | -7.6% (inactive) | 106% | -131% (inactive) | 152% | -0.215 | 1.47 | 0.208 | 1.9e-07% (inactive) | -0.427 (inactive) | -4.6e-05 (inactive) | 0.00546 (inactive) | 0.00445 (inactive) | inactive | 0.652% (inactive) | 10.4% (inactive) | 16% (inactive)
6 | COC(=O)/C=c1/s/c(=C(/C#N)C(=O)N2CCOCC2)n(-c2ccccc2)c1=O | 611 | 1.5% (inactive) | -12.2% (inactive) | 98.4% | 7.3% (inactive) | 119% | 0.31 | -0.164 | -0.787 | 1.63% (inactive) | -0.479 (inactive) | -5e-05 (inactive) | 0.0052 (inactive) | 0.00508 (inactive) | inactive | 21% (inactive) | 15.2% (inactive) | 17.7% (inactive)
7 | CS(=O)(=O)Nc1ccc([N+](=O)[O-])cc1Oc1ccccc1 | 692 | -0.7% (inactive) | 0% (inactive) | 95.3% | -24.1% (inactive) | 124% | -0.515 | 1.09 | -0.635 | 11.3% (inactive) | -0.557 (inactive) | -3.9e-05 (inactive) | 0.00467 (inactive) | 0.00499 (inactive) | active; no signal in intestine only | 9.15% (inactive) and 12.1% (inactive) | 15% (inactive) | 15.8% (inactive)
8 | O=C(NCC(F)(F)F)N1CCOCC1 | 663 | 11.2% (inactive) | 14.7% (inactive) | 106% | -23.9% (inactive) | 102% | 0.272 | 0.0222 | 0.9 | -13.3% (inactive) | -0.508 (inactive) | -3.8e-05 (inactive) | 0.0049 (inactive) | 0.00517 (inactive) | inactive | 33.2% (inactive) | 9.24% (inactive) | 15.3% (inactive)
9 | COCCNC(=O)c1c(N)n(CCC2=CCCCC2)c2nc3ccccc3nc12 | 661 | -11.4% (inactive) | -0.5% (inactive) | 101% | -22.2% (inactive) | 149% | 1.39 | -1.83 | -0.195 | 20.2% (inactive) | -0.0792 (inactive) | -5.5e-06 (inactive) | 0.00496 (inactive) | 0.00724 (inactive) | inactive | 25.3% (inactive) | 6.4% (inactive) | 8.21% (inactive)
10 | Cc1nnc(NCc2n[nH]c(=O)c3ccccc23)c2ccccc12 | 459 | -4.7% (inactive) | -19.6% (inactive) | 51.5% | -23.8% (inactive) | 118% | -2.3 | 1.26 | 1.58 | 7.21% (inactive) | -0.502 (inactive) | -0.000115 (inactive) | 0.00499 (inactive) | 0.0052 (inactive) | inactive | -15.8% (inactive) | 4.22% (inactive) | -7.48% (inactive)
